Screens: PubChem, several laboratories
APOBEC3A inh: blocks human APOBEC3A ssDNA deamination; recombinant A3A, FAM/TAMRA ssDNA deamination fluorescence; P31941; actives 0.41% (n = 330,000); AID 493011; inhibition, % at 20 µM;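 active = at least 40% inhibition at 20 µM here, with at most 30% in a related deaminase screen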;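 also: plate controls were A3A with DMSO for no effect and wells lacking A3A enzyme for full effect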
VLA-4 inh: inhibition in a human VLA-4 binding assay; inhibition, % (about 7 µM as worked out from the volumes in the protocol); AID 2557; actives 0.2% (n = 330,000); VLA-4 expressing cells, ligand binding flow cytometry; P13612; in the data active = inhibition above about 50%
APOBEC3G inh: blocks human APOBEC3G single-stranded DNA deamination. actives 0.28% (n = 330,000). recombinant A3G, ssDNA deamination FAM/TAMRA fluorescence. inhibition, % at 20 µM;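 active = inhibition of at least 40% at 20 µM, with no more than 30% in the related APOBEC3A deaminase screen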;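 also: plate controls were DMSO wells with A3G for no effect and wells lacking A3G enzyme for full effect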
Target sequence (Q9HC16 whole entry, looked up): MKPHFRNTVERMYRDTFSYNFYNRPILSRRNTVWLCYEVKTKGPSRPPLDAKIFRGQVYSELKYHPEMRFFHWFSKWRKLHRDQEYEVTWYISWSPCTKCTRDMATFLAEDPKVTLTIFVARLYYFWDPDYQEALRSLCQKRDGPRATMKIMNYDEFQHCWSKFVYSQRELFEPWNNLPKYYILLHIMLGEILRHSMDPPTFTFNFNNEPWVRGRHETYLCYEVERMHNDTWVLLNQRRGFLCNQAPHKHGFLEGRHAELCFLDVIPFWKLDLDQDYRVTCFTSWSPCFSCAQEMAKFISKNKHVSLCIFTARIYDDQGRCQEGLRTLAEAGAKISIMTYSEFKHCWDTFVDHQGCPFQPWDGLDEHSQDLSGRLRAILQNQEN
beta cell repl: MIN6 beta-cell proliferation induction. actives 0.29% (n = 330,000). proliferation, % at 10 µM. MIN6 cells proliferation, ATPlite luminescence, 48 h; cells starved in 0.2% serum; 100% = growth in 10% serum;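 active = compounds whose signal lies at least 3.5 SD above the mean of all wells on their plate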;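 also: 0% = DMSO-treated cells in low-serum medium and 100% = 10% serum control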
NRP1-CendR mod: modulators of CendR peptide binding to human neuropilin-1; AID 602438; inhibition, % at 25 µM; actives 0.85% (n = 360,000); FAM-RPARPAR peptide binding to NRP-1, fluorescence polarization;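 active = inhibition or corrected inhibition above about 18%, plus a signal ratio from 0.5 to 1.5, limit read from the data, passing the limit was not always enough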
The depositor's hits bear a star; · = no result shown. In the library only some 1.8% were active in any assay of this set; here they are far more common.

SMILES	APOBEC3A inh	VLA-4 inh	APOBEC3G inh	beta cell repl	NRP1-CendR mod
N#CC1=C2SCN(c3ccccc3)CN2C(=O)CC1c1ccccc1Cl (centres undefined)	-1	-10	57*	-3	-12
C[C@H](CO)N1C[C@H](C)[C@@H](CN(C)S(=O)(=O)c2ccccc2)Oc2ccc(NC(=O)Cc3ccccc3)cc2C1=O	-1	7	-7	0	24*
Cc1[nH]c(=O)[nH]c(=O)c1C=CC(=O)NC(CO)CS(=O)Cc1ccccc1 (centres undefined)	·	·	·	·	9
CC(=O)Oc1cc2cccc(OC(C)=O)c(=O)c2c(OC(C)=O)c1OC(C)=O	28	28	3	-2	30*
Cc1c(Cl)cnc(NC(=O)COC(=O)[C@H](C)NC(=O)c2ccccc2)c1Cl	8	2	2	-2	26*
CCS(=O)c1ccccc1C(=O)OCC(=O)Nc1cccc(S(=O)(=O)N2CCCCC2)c1 (centres undefined)	-4	37	-6	0	9
CNC(=O)C(=O)NCC1OCCCN1S(=O)(=O)c1ccc(F)cc1C (centres undefined)	-1	-11	-3	-2	27*
COC(=O)C1=C(C)N(c2cccc(C)c2)C(=O)/C1=C\c1cccs1	-2	5	-6	-2	28*
O=C1CC[C@@H](OCc2ccccc2)CCN1CC[C@H](Sc1ccccc1)c1ccccc1	0	7	-4	-8	29*
CCOC(=O)N1CCN(C(=O)C2CCC(CNS(=O)(=O)c3ccc(Cl)cc3)CC2)CC1 (centres undefined)	-2	10	-3	-3	27*
Cn1c(=O)c2cc(NC(=O)NCc3ccc(F)cc3)ccc2n1Cc1cccc(C(F)(F)F)c1	·	·	·	·	-11
O=C(CSc1nc2ccccc2c(=O)n1-c1ccccc1F)Nc1ccc2c(c1)CCC2	-6	4	-4	-3	5
Cc1cc(C)nc(-n2ncc3c2CC(c2ccccc2)CC3=O)n1 (centres undefined)	-5	-3	-8	-5	6
CC(=O)Oc1ccccc1/C=C/c1nc2ccccc2c(=O)o1	1	-11	-2	-6	-17
Cc1ccc(C(=O)N/C(=C\c2sccc2C)C(=O)NCc2ccco2)cc1	-17	7	-3	-3	39*
O=C1C=C(c2cccc(CO)c2)C[C@@H](c2ccc3c(c2)OCO3)C1	-1	10	-9	1	-2
C/C(=N\NC(=O)c1nnn(-c2nonc2N)c1CN(C)c1ccccc1)c1cccc(O)c1	1	0	2	-4	16
COc1cc(/C=C/C(=O)O)cc(S(=O)(=O)N2CCN(S(=O)(=O)c3ccc(Cl)cc3)CC2)c1OC	-2	16	-5	-2	9
O=C(O)CCCC(=O)N1CCc2cc(S(=O)(=O)N3CCc4ccccc43)ccc21	-1	-1	-6	-2	30*
CCCCNC(=O)C1c2ccccc2OCC(=O)N1Cc1ccccc1 (centres undefined)	·	·	·	·	-2
O=C(CSc1n[nH]c(=O)n1-c1ccccc1)Nc1ccccc1	3	-2	10	2	7
CC(Oc1ccccc1)C(=O)NC1=NCCS1 (centres undefined)	-1	5	-9	1	33*
C=CCNC(=O)C1CC(=O)N(c2ccc(OCC(=O)NCc3ccccc3)cc2)C1 (centres undefined)	-1	9	-4	0	26*
NNC(=O)c1[nH]c2ccc([N+](=O)[O-])cc2c1-c1ccccc1	1	-78	-5	-6	24*
COc1ccc(S(=O)(=O)Nc2cccc3c2O[C@H](CN(C)S(=O)(=O)c2cn(C)cn2)[C@@H](C)CN([C@H](C)CO)C3=O)cc1	-1	17	-7	0	26*
SMILES	APOBEC3A inh	VLA-4 inh	APOBEC3G inh	beta cell repl	NRP1-CendR mod
COc1cccc(C2/C(=C(/O)c3ccccc3)C(=O)C(=O)N2CCCC(=O)O)c1 (centres undefined)	·	·	·	·	29*
COc1ccc(Br)cc1/C=C(\C(=O)O)c1ccc(S(=O)(=O)N2CCCCC2)s1	8	10	-4	-4	-22
Cc1c(Cl)c([N+](=O)[O-])nn1CC(=O)NCc1ccc(Cl)cc1	-3	11	-5	-1	19
COC(=O)C(C)Sc1ccc2nnc(-c3ccccc3)n2n1 (centres undefined)	-7	-6	-14	-2	6
Cc1ccc(S(=O)(=O)N2CCN(c3ncnc4sccc34)CC2)cc1	-5	1	-7	-7	13
S=C(Nc1ccc2nsnc2c1)N1CCCCCC1	1	1	15	-5	45*
O=C(Cc1ccccc1)NCC(=O)N1CCN(c2ccccc2)CC1	-4	4	-9	1	27*
